Reference: PubChem BioAssay AID623979 (Broad Institute, 2012)
Measured potencies and affinities stand elsewhere. Inconclusive results are not listed. Active and inactive are the calls of the source.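 The calls were made as follows: active = fitted half-maximal inhibition concentration at or below twice the top tested dose in every test run; inconclusive = runs disagree, or a weak flat response or poor fit; inactive = the rest, including flat or wrong-direction curves.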

target: Cyclin-dependent kinase 5 activator 1 (Homo sapiens) + Cyclin-dependent kinase 5 (Homo sapiens) (UniProt Q15078+Q00535); experiment: CDK5-p25 kinase inhibition, dose response, selectivity assay for GSK3beta inhibitor project, biochemical, microfluidic mobility shift, dry powder, set 2 (AID 623979); conditions: recombinant CDK5-p25, Caliper peptide conversion, 55 min; series mostly up to 35 µM; activity change, negative = inhibition: at the top concentration
Sequence (Q00535 whole entry, looked up): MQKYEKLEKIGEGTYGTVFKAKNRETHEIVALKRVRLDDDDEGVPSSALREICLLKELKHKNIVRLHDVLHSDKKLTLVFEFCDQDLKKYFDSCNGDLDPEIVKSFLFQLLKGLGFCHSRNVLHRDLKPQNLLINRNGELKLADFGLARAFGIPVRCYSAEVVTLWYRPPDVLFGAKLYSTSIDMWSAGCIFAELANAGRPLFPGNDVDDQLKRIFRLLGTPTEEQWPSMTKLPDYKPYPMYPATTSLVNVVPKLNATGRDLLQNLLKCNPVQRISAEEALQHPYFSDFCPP
Sequence (Q15078 whole entry, looked up): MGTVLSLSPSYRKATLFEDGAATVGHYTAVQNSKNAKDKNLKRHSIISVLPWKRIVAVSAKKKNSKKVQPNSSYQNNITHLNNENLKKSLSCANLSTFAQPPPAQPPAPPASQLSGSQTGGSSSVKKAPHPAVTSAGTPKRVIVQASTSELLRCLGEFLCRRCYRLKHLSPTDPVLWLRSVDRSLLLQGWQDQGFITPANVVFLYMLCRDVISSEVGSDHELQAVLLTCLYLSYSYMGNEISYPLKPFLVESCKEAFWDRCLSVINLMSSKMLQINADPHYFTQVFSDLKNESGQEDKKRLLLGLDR

Activity change, negative = inhibition, inactive:
CCOc1ccccc1/C=N/NC(=O)c1nnn(-c2nonc2N)c1CN1CCCCCC1 -4.37%
Nc1nc(NCC2CCCO2)nc(Nc2ccc(Cl)cc2)c1[N+](=O)[O-] (stereo not given) -6.71%
Clc1ccc(CSc2nnc(-c3ccncc3)o2)c(Cl)c1 -0.53%
Nc1nonc1-n1nnc(C(=O)N/N=C/c2cccc(Cl)c2)c1CN1CCCCCC1 -2.45%
Nc1nc(NCC2CCCO2)nc(Nc2ccc(F)cc2)c1[N+](=O)[O-] (stereo not given) -9.06%
COC(=O)c1ccc(CSc2ccc3nnc(-c4ccc(F)cc4)n3n2)o1 -2.23%
COc1cc(C(=O)N2CCN(c3ccccn3)CC2)cc(OC)c1OC -2.66%
Cc1cccc(OCC(=O)Nc2ccc3c(c2)C(=O)NC3=O)c1 -5.65%
Nc1nonc1-n1nnc(C(=O)N/N=C/c2c(F)cccc2Cl)c1-c1ccc2c(c1)OCO2 -2.78%
Cc1ccc(S(=O)(=O)N2CCN(CC(=O)N/N=C/c3ccccn3)CC2)cc1 -4.16%
